The whole screen tested about 52,000 compounds, of which about 4,300 (8.3%) were called active. This is one part of a sample in which actives are shown more often than they occur. A number with no mark means an inactive call. Rule as the data show it: active = survival mostly below about 52% (no sharp cut-off); inactive = mostly above about 56%.

This experiment relates to DeltatarO mutant. As to the kind of experiment: S. aureus survival, RN4220 and DeltatarO strains – OD600, teichoic acid synthesis inhibitors, primary screen (AID 463173). The settings on record: S. aureus RN4220 wild type/DeltatarO growth, OD600, 18 h, active compounds read low, screened at 18.75 µg/mL (by protocol).
For `COc1ccc(CCNC(=O)C2CCCN(S(=O)(=O)c3ccc4c(c3)oc(=O)n4C)C2)cc1OC` (centres undefined), the survival was 72%.

Consider `CCOc1cccc2cc(-c3cn4c(n3)sc3ccccc34)c(=O)oc12`, for which the survival is 72%.

Turning to `CC(=O)c1ccc(NC(=O)C2CCCN(S(=O)(=O)c3cn(C)cn3)C2)cc1` (centres undefined), the survival is 94%.

Take `Cc1ccc(-c2nc3cc(Cl)ccc3o2)cc1NC(=O)COc1ccc(F)cc1`: the survival is 53%.

`Cc1ccc(C)c(NC(=O)C2CCN(S(=O)(=O)c3c(C)noc3/C=C/c3cccs3)CC2)c1`: the survival was 63%.

In the case of `COc1ccc(C)cc1NC(=O)CC(=O)Nc1ccc2nc3n(c(=O)c2c1)CCCCC3`, the survival is 89%.

Turning to `O=C(Nc1ccc(Br)cc1)c1cc2nc(-c3ccccc3)cc(-c3ccccc3)n2n1`, the survival is 65%.

On to `CCc1ccccc1NC(=O)c1noc2c1CC(C(C)(C)C)CC2` (centres undefined), for which the survival was -6% (active).

`CC(C)(C)NC(=O)C1CCN(c2nc3ccccc3nc2C(F)(F)F)CC1`: the survival was 63%.

Turning to `O=C(Nc1cccc(Cl)c1)C1CCCN(c2ncnc3c2nc2n3CCCCC2)C1` (centres undefined), the survival was 17% (active).

For the molecule `COc1ccc(-c2noc(CCC(=O)N(C)c3ccccc3C)n2)cc1`, the survival was 80%.

In the case of `O=C(Cc1ccc(Cl)cc1)Nc1nnc2n1CCS2`, the survival was 77%.

In the case of `CCN(c1ccc(C)cc1C)S(=O)(=O)c1nnc(NC(=O)c2ccccc2OC)s1`, the survival is 55%.

On to `COc1ccc(C)cc1NC(=O)NC(C)c1c(-n2cccc2)sc(C)c1C` (centres undefined), for which the survival was 44%.

In the case of `Cc1ccc2nc(-c3ccco3)c(Nc3ccc4c(c3)OCCO4)n2c1`, the survival is 67%.

`COc1ccc(C(=O)NNc2ncnc3c2cnn3-c2ccc(C)c(Cl)c2)cc1`: the survival was 69%.

Take `Cc1cc2oc(C(=O)Nc3nc(-c4ccccc4)ns3)c(C)c2cc1Cl`: the survival is 45% (active).

For `CCN(CC)c1cc(C)c2cc(NC(=O)/C=C/c3ccccc3OC(C)C)ccc2n1`, the survival was 71%.

As for `Cc1ccc(Cn2c(SCC(=O)NCc3ccccc3Cl)nc3ccsc3c2=O)cc1`, the survival is -5% (active).

As to `CCOc1ccccc1NC(=O)CN(c1cc(C)cc(C)c1)S(=O)(=O)c1c(C)nn(C)c1C`, the survival was 89%.

Turning to `Cc1cc(C)c2[nH]c(=O)c(CN(Cc3ccco3)C(=S)NCCCN3CCOCC3)cc2c1`, the survival was 78%.

On to `COC(=O)CN(C#N)c1nc(SC)nc(N(C)C)n1`, for which the survival was 52% (active).

Regarding `Cc1ccc2nc(-c3cccs3)c(Nc3ccc4c(c3)OCCO4)n2c1`, the survival is 99%.

On to `CCCC(O)c1nc2ccccc2n1CCCOc1ccc(Cl)cc1` (centres undefined), for which the survival is 65%.

`COC(=O)c1ccc(C2c3c(-c4ccc(Br)cc4)n[nH]c3C(=O)N2c2ccc(Cl)cc2)cc1` (centres undefined): the survival was 93%.

As for `COc1ccc(N(C)S(=O)(=O)c2ccc3c(c2)n(C)c(=O)c(=O)n3C)cc1`, the survival was 86%.

`CCCOc1cccc(C(=O)Nc2cc(-c3ccccc3)no2)c1`: the survival is 65%.

For `O=C(Cn1ccc2cc(S(=O)(=O)N3CCCCC3)ccc21)NCCc1ccccc1Cl`, the survival is -4% (active).

Take `COc1cccc(-n2c(=O)c3sc4ccccc4c3n(CC(=O)NC3CCCCC3)c2=O)c1`: the survival was 126%.

In the case of `CCOc1ccc(-n2cc(-c3ccccc3)c3c(NCc4ccc(F)cc4)ncnc32)cc1`, the survival was 95%.

Consider `Cc1oc2ncn(C)c(=O)c2c1C(=O)NCCCN(Cc1ccccc1)C(C)C`, for which the survival is 72%.

On to `O=C(c1ccco1)n1nc(-c2ccccc2)nc1NCc1ccccc1Cl`, for which the survival was 96%.

On to `Cc1ccccc1NC(=O)/C(C#N)=C/c1ccc(Cl)cc1Cl`, for which the survival was 32% (active).

Consider `COc1ccc(NC(=O)c2cn(CC(C)C)c(=O)c3cc(OC)c(OC)cc23)cc1Cl`, for which the survival is 50%.

Consider `O=C(NCC(c1cccnc1)N1CCc2ccccc2C1)C(=O)Nc1ccc(F)cc1F` (centres undefined), for which the survival was 107%.

For the molecule `O=C(Nc1nnc(S(=O)(=O)N2CCCCCC2)s1)c1ccccc1`, the survival was 38% (active).

Consider `CCN(Cc1ccccc1)C(=O)CN1C(=O)COc2ccc(S(=O)(=O)NC3CCCC3)cc21`, for which the survival is 78%.

On to `N#Cc1ccccc1NC(=O)C(=O)NCC(c1cccnc1)N1CCc2ccccc21` (centres undefined), for which the survival was 53%.

Take `Cc1ccc2nc(-c3ccccn3)c(Nc3ccccc3C)n2c1`: the survival is 15%.

On to `COc1ccc(C(=O)NCC(c2cccnc2)N2CCc3ccccc32)cc1` (centres undefined), for which the survival is 46% (active).

As to `CCC(=O)N1CCc2cc(Br)cc(S(=O)(=O)CCC(=O)NCc3ccc(F)cc3)c21`, the survival is 80%.

For the molecule `Cc1cc(C)n(-c2n[nH]c(=S)c3ccccc23)n1`, the survival is 81%.

Take `CCOc1ccc(NC(=O)C(CC)n2nc(-c3ccc(C)c(C)c3)ccc2=O)cc1` (centres undefined): the survival was 68%.

Consider `CC(C)CC(=O)Nc1nnc(S(=O)(=O)N2CCc3ccccc32)s1`, for which the survival is 74%.

For `COc1cccc(OC)c1C(=O)Nc1cccc(-c2nc3cc(C)cc(C)c3o2)c1`, the survival was 68%.

On to `COc1ccc(/C=C/C(=O)Nc2ccc3nc(N4CCC(C)CC4)cc(C)c3c2)cc1`, for which the survival was 51% (active).

For `Cc1ccc2c(c1)C(=O)C(=O)N2Cc1ccc(OC(C)C)cc1`, the survival is 120%.

With `CC(C)C(=O)Nc1cccc(C(=O)Nc2nncs2)c1`, the survival is 87%.

Consider `CCOc1ccc(N2CC(c3nc4ccccc4n3CCOc3ccc(CC)cc3)CC2=O)cc1` (centres undefined), for which the survival is 55% (active).

As to `CCOC(=O)N1CCc2c(sc3c2c(=O)n(Cc2ccccc2)c(=O)n3Cc2cccc(C)c2)C1`, the survival is 83%.

On to `Cc1ccc2c(c1)N(C(=O)NCc1ccccc1)CCO2`, for which the survival was 79%.

Turning to `COc1ccc(C(=O)NCCn2cc(SCc3cc(C)ccc3C)c3ccccc32)cc1`, the survival was 57%.

As to `COc1ccc(CNC(=O)CCc2c(C)nn(-c3ccc(N4CCCCC4)nn3)c2C)cc1`, the survival was 75%.

`COc1ccc(N2CCN(c3oc(-c4ccc(COc5cccc(C)c5)o4)nc3C#N)CC2)cc1`: the survival is 102%.

In the case of `O=C(O)CSc1c2c(nc3cc(C(=O)Nc4ccc(F)c(Cl)c4)ccc13)CCC2`, the survival is 88%.

`CC(=O)c1cc2c(cc1N/C(=N/S(=O)(=O)c1ccc(C)cc1)c1ccccc1)OCO2`: the survival was 74%.

Consider `O=C1c2ccccc2-c2n[nH]c(=S)nc21`, for which the survival was 64%.

As to `COc1ccc(-c2noc(C3CC(=O)N(c4cc(C)cc(C)c4)C3)n2)cc1` (centres undefined), the survival was 91%.

In the case of `COc1ccc(NC(=O)c2cc(-c3ccccc3O)no2)cc1`, the survival is 69%.

(Values after PubChem BioAssay AID463173 (ICCB-Longwood Screening Facility, Harvard Medical School, 2010).)
